Drawing on PubChem BioAssay (NCI), this text covers growth for eight compounds.

Each structure is given as a SMILES string. The panel holds about 83,000 compounds, 20% with a hit somewhere; the sample as a whole holds those more often.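 In brief: 96-well plates, 48 h treatment, single concentration, percent growth endpoint.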 A number with no mark means an inactive call. Calls of active or inactive are those of the source. The calls were made as follows: active = growth percent below 10; inactive = the rest.

Test systems include HCT-15 colon; HT29 colon; SNB-75 CNS; SNB-19 CNS; PC-3 prostate; SK-MEL-5 melanoma; UACC-62 melanoma; LOX IMVI melanoma; SK-MEL-28 melanoma; SK-MEL-2 melanoma; EKVX NSCLC; SN12C renal; UO-31 renal; TK-10 renal; ACHN renal; CAKI-1 renal; A498 renal; CCRF-CEM leukemia; MOLT-4 leukemia.
Common to all, as to assay: NCI-60 one-dose screen, 48 h (100 = growth as untreated, 0 = no growth, -100 = all killed)
Holding throughout (conditions): 10 µM unless noted

Turning to `CCNCCNc1cc(C2CCCCC2)c(C#N)c2nc3ccccc3n12`, the growth is 16.7% with HCT-15 colon; -50% (active) in the experiment on HT29 colon; -26% (active) in the experiment on SNB-75 CNS; 42.9% in the experiment on SNB-19 CNS; 40.2% in the experiment on PC-3 prostate; -55.1% (active) in the experiment with SK-MEL-5 melanoma. For the same compound, the growth in the experiment with UACC-62 melanoma was -62% (active); in the experiment on LOX IMVI melanoma, -94.8% (active); in the experiment on SK-MEL-28 melanoma it was -73.1% (active); with SK-MEL-2 melanoma, 23.2%; in the experiment on EKVX NSCLC it was 36%; in the experiment with SN12C renal, 12.8%. Besides, the growth in the experiment on UO-31 renal was -41% (active); in the experiment with TK-10 renal, 27.2%; in the experiment on ACHN renal, -52.2% (active); in the experiment on CAKI-1 renal, 25.1%; with A498 renal it was -25.1% (active); in the experiment on CCRF-CEM leukemia, -28.6% (active). Further, in the experiment with MOLT-4 leukemia, the growth is -7.01% (active).

For the compound `CC1=C([Se]CC(OC(=O)CC[Se]c2ccccc2)C(=O)NC(C)(C)C)C(=O)c2ccccc2C1=O` (configuration not stated), the growth in the experiment with HCT-15 colon is 4.43% (active); in the experiment with HT29 colon, 5.28% (active); in the experiment with SNB-75 CNS, -89.2% (active); in the experiment on SNB-19 CNS it was -88.1% (active); with PC-3 prostate it was -36% (active); with SK-MEL-5 melanoma it was -97.4% (active). Further, the growth is -76.4% (active) in the experiment on UACC-62 melanoma; -0.738% (active) in the experiment with LOX IMVI melanoma; -92.2% (active) with SK-MEL-28 melanoma; 9.93% (active) with SK-MEL-2 melanoma; -65.4% (active) in the experiment with EKVX NSCLC; -62.5% (active) in the experiment with SN12C renal. Further, the growth in the experiment with UO-31 renal was -12% (active); in the experiment on TK-10 renal it was -89.8% (active); in the experiment on ACHN renal, -55.5% (active); in the experiment with CAKI-1 renal it was -34.3% (active); in the experiment on A498 renal, -26.4% (active); in the experiment on CCRF-CEM leukemia, -10.8% (active). For the same compound, the growth with MOLT-4 leukemia was -31.6% (active).

On to `CCOC(=O)c1cc2c(n1Cc1cc(OC)c(OC)c(OC)c1)-c1nc(N)sc1CCC2`, for which the growth is 35.9% with HCT-15 colon; 19.3% in the experiment on HT29 colon; 60.3% in the experiment with SNB-75 CNS; 61.3% with SNB-19 CNS; 26.3% in the experiment with PC-3 prostate; 19.6% in the experiment with SK-MEL-5 melanoma. Also, the growth was 35.5% in the experiment on UACC-62 melanoma; 48.5% with LOX IMVI melanoma; 69.4% in the experiment with SK-MEL-28 melanoma; 32.6% in the experiment on SK-MEL-2 melanoma; 65.6% in the experiment on EKVX NSCLC; 88.5% in the experiment on SN12C renal. The growth is 57% in the experiment on UO-31 renal; 74.4% in the experiment on TK-10 renal; 77.2% with ACHN renal; 55.9% with CAKI-1 renal; 7.34% (active) in the experiment with A498 renal; 41.1% in the experiment on CCRF-CEM leukemia. The growth in the experiment on MOLT-4 leukemia was 66.7%.

As to `O=C(Nc1ccc(Oc2cccc(Cl)c2)c(Cl)c1)c1cccnc1`, the growth in the experiment on HCT-15 colon was 36.8%; in the experiment with HT29 colon, 8.57% (active); in the experiment with SNB-75 CNS, -23.2% (active); in the experiment with SNB-19 CNS it was 41.3%; with PC-3 prostate, 14.9%; with SK-MEL-5 melanoma, 14.5%. For the same compound, the growth in the experiment with UACC-62 melanoma was 37.6%; with LOX IMVI melanoma, 51.7%; in the experiment on SK-MEL-28 melanoma, 63.8%; in the experiment with SK-MEL-2 melanoma it was 44.1%; in the experiment with EKVX NSCLC, 50.9%; with SN12C renal, 43.4%. Besides, the growth in the experiment on UO-31 renal is 44.1%; in the experiment on TK-10 renal, 59.8%; with ACHN renal it was 41.7%; with CAKI-1 renal, 30.6%; in the experiment on A498 renal, -3.1% (active); with CCRF-CEM leukemia, 17.5%. Besides, the growth with MOLT-4 leukemia was 37.4%.

Turning to `CCn1cc(C(=O)NNC(=S)Nc2ccc(C)cc2)c(=O)c2ccc(C)nc21`, the growth in the experiment on HCT-15 colon is 103%; in the experiment on HT29 colon, 97.5%; with SNB-75 CNS, 97.3%; in the experiment on SNB-19 CNS, 102%; in the experiment with PC-3 prostate, 90.2%; in the experiment with SK-MEL-5 melanoma it was 101%. Moreover, the growth is 91.3% in the experiment with UACC-62 melanoma; 95.1% in the experiment with LOX IMVI melanoma; 105% with SK-MEL-28 melanoma; 104% in the experiment with SK-MEL-2 melanoma; 101% in the experiment with EKVX NSCLC; 88.6% in the experiment with SN12C renal. The growth in the experiment on UO-31 renal was 78.9%; in the experiment on TK-10 renal, 100%; in the experiment on ACHN renal, 95.5%; with CAKI-1 renal, 95.4%; in the experiment with A498 renal it was 76.4%; in the experiment with CCRF-CEM leukemia, 90.7%. Also, the growth in the experiment on MOLT-4 leukemia is 102%.

On to `N#CC(C#N)N=Nc1ccc(Br)cc1`, for which the growth in the experiment on HCT-15 colon was 16.8%; in the experiment with HT29 colon, 20.9%; in the experiment on SNB-75 CNS, 94.2%; in the experiment on SNB-19 CNS, 96.3%; in the experiment on PC-3 prostate, 19.1%; in the experiment with SK-MEL-5 melanoma, 77.9%. Also, the growth was 37.4% in the experiment with UACC-62 melanoma; 60.1% with LOX IMVI melanoma; 43.8% in the experiment on SK-MEL-28 melanoma; 82.1% with SK-MEL-2 melanoma; 55.9% with EKVX NSCLC; 21.3% in the experiment with SN12C renal. Besides, the growth in the experiment on UO-31 renal was 2.16% (active); in the experiment on TK-10 renal it was 36.5%; in the experiment with ACHN renal it was 16.6%; with CAKI-1 renal, 6.33% (active); in the experiment on A498 renal, 100%; in the experiment with CCRF-CEM leukemia, 9.65% (active). For the same compound, in the experiment with MOLT-4 leukemia, the growth was 31.8%.

As to `CN1CCc2nc3sc(C(N)=O)c(N)c3c(-c3cccs3)c2C1`, the growth was 33% in the experiment with HCT-15 colon; 42.6% in the experiment with HT29 colon; 25.2% with SNB-75 CNS; 37.9% with SNB-19 CNS; 32.5% with PC-3 prostate; -58.7% (active) with SK-MEL-5 melanoma. Besides, the growth in the experiment on UACC-62 melanoma was 19.5%; in the experiment on LOX IMVI melanoma, 7.95% (active); with SK-MEL-28 melanoma, 5.5% (active); with SK-MEL-2 melanoma it was 27.3%; with EKVX NSCLC, 47.7%; with SN12C renal, 29.1%. Besides, the growth with UO-31 renal was 4.13% (active); in the experiment with TK-10 renal, 43%; with ACHN renal, 8.41% (active); in the experiment with CAKI-1 renal, 38.8%; in the experiment with A498 renal it was -1.55% (active); in the experiment with CCRF-CEM leukemia it was 19.3%. Moreover, in the experiment on MOLT-4 leukemia, the growth is 62.1%.

As to `O=C(Nc1ccc(OS(=O)(=O)c2ccc(F)cc2)cc1)C1CCCCCC1`, the growth is 54.7% in the experiment with HCT-15 colon; 31.6% in the experiment on HT29 colon; 102% in the experiment with SNB-75 CNS; 89.4% in the experiment with SNB-19 CNS; 88.3% in the experiment with PC-3 prostate; 71.9% with SK-MEL-5 melanoma. Moreover, the growth was 85.5% in the experiment with UACC-62 melanoma; 86.7% in the experiment with LOX IMVI melanoma; 109% with SK-MEL-28 melanoma; 98.2% with SK-MEL-2 melanoma; 96% with EKVX NSCLC; 88.9% with SN12C renal. Further, the growth was 101% in the experiment on UO-31 renal; 107% in the experiment on TK-10 renal; 110% with ACHN renal; 91.7% in the experiment with CAKI-1 renal; 85.1% in the experiment on A498 renal; 81.5% in the experiment on CCRF-CEM leukemia. Further, in the experiment with MOLT-4 leukemia, the growth was 77.4%.
